In ChEMBL document CHEMBL4513143, “CO-ADD screening of University of Natural Resources and Life (Austria) compounds” one finds Inhibition data, which are given here for ten compounds.

For test [1], the system named is Staphylococcus aureus. The conditions noted are these: Concentration 32 ug.mL-1; ASSAY_TEST Inhibition of Bacterial Growth; detection method Absorption (OD600); MEDIA CAMHB; plate type 384well; NBS; CORNING #3640; time 18 hr.
Test [2] deals with Escherichia coli. The conditions noted are these: Concentration 32 ug.mL-1; ASSAY_TEST Inhibition of Bacterial Growth; detection method Absorption (OD600); MEDIA CAMHB; plate type 384well; NBS; CORNING #3640; time 18 hr.

Potency and affinity values are given separately.

Usually Inhibition stands for the relative decrease from the control value, in per cent. Low values mean a response near the control, high ones a response far below the control. Regarding `CCN(CC)CC.C[C@H](CC1O[C@H]([C@H](O)CO)[C@@H](O)[C@H](O)[C@@H]1O)OP(=O)(O)OC[C@H]1O[C@@H](n2cnc3c(N)ncnc32)[C@H](O)[C@@H]1O` (stereo not given in full), the values for the Inhibition in test [1] and in test [2] were 30.75% and 16.06%, respectively.

On to `CCN(CC)CC.C[C@@H](CC1O[C@H]([C@H](O)CO)[C@@H](O)[C@H](O)[C@@H]1O)OP(=O)(O)OC[C@H]1O[C@@H](n2cnc3c(N)ncnc32)[C@H](O)[C@@H]1O` (stereo not given in full), for which the Inhibition is listed as 27.38% in test [1] and 10.57% in test [2].

With `N.O=C(O)C1(O)C[C@@H](O)[C@H](O)[C@@H]([C@@H](O)CO)O1` (stereo not given in full), the Inhibition is given as 25.6% in test [1] and 22.94% in test [2].

Regarding `CCN(CC)CC.C[C@H](CC1O[C@H]([C@@H](O)CO)[C@@H](O)[C@H](O)[C@@H]1O)OP(=O)(O)OC[C@H]1O[C@@H](n2cnc3c(N)ncnc32)[C@H](O)[C@@H]1O` (stereo not given in full), the figures for the Inhibition in test [1] and in test [2] were 25.31% and 11.12%, respectively.

On to `CCN(CC)CC.C[C@@H](CC1O[C@H]([C@@H](O)CO)[C@@H](O)[C@H](O)[C@@H]1O)OP(=O)(O)OC[C@H]1O[C@@H](n2cnc3c(N)ncnc32)[C@H](O)[C@@H]1O` (stereo not given in full), for which the Inhibition in test [1] was 27.76%; in test [2], 16.43%.

Regarding `CC(=O)CC1O[C@H]([C@@H](O)CO)[C@@H](O)[C@H](O)[C@@H]1O` (stereo not given in full), the values for the Inhibition in test [1] and in test [2] were 21.72% and 24.3%, respectively.

Consider `CCN(CC)CC.O=P(O)(O)OC1C[C@@H](O)[C@H](O)[C@@H]([C@H](O)CO)O1` (stereo not given in full), for which the Inhibition in test [1] was found to be 23.92%; in test [2] it was 21.41%.

For the compound `OC[C@@H](O)[C@H]1OC(O)C[C@@H](O)[C@@H]1O` (stereo not given in full), the results for the Inhibition in test [1] and in test [2] were 21.66% and 15.99%, respectively.

As to `CCN(CC)CC.C[C@H](CC1O[C@H]([C@@H](O)CO)[C@@H](O)[C@H](O)[C@@H]1O)OP(=O)(O)O` (stereo not given in full), the Inhibition in test [1] is listed as 23.43%; in test [2] it was 26.24%.

In the case of `CCN(CC)CC.C[C@@H](CC1O[C@H]([C@@H](O)CO)[C@@H](O)[C@H](O)[C@@H]1O)OP(=O)(O)O` (stereo not given in full), the Inhibition came out at 24.59% in test [1] and 26.95% in test [2].
